Test results from PubChem BioAssay (EPA / NIEHS).
Results filed as inconclusive are left out. Calls of active or inactive are those of the source. How the source made its calls, unless noted: active means hit-call score of the fitted dose curve at least 0.9, where 1 is the maximum; inactive means score below 0.9.

Experiments:
[1] = read-out: NAD(P)H dehydrogenase [quinone] 1 (NQO1), NQO1 (gene 1728); assay: LTEA_HepaRG_NQO1: Life Technologies and Expression Analysis (LTEA) Assay for NAD(P)H dehydrogenase [quinone] 1 (NQO1) using HepaRG (AID 2283526); conditions: mRNA level, 48 h; actives raise or lower the signal
How it was run: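 HepaRG, 48 h post-plating → serum-free induction medium → test chemical 48 h (duplicate, 100 uM top, half-log x8, 0.5% DMSO) → RNA isolation → qRT-PCR, ACTB/GAPDH/POLR2A normalization; bidirectional curve fit vs DMSO baseline.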

[2] = read-out: Nuclear factor erythroid 2-related factor 2 (Homo sapiens) (UniProt Q16236); assay: LTEA_HepaRG_NFE2L2: Life Technologies and Expression Analysis (LTEA) Assay for Nuclear factor erythroid 2-related factor 2 (NFE2L2) Transcription Factor using HepaRG (AID 2283527); conditions: mRNA level, 48 h; actives raise or lower the signal;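 further: TaqMan qRT-PCR transcript level normalised to ACTB GAPDH and POLR2A housekeeping genes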
How it was run: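 Differentiated human HepaRG cells in serum-free induction medium were exposed for 48 h to eight concentrations (top 100 uM, half-log dilutions, 0.5% DMSO), in duplicate. NFE2L2 mRNA was quantified by TaqMan qRT-PCR, normalized to ACTB, GAPDH and POLR2A, with bidirectional fitting versus DMSO.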

[3] = read-out: succinate dehydrogenase complex iron sulfur subunit B (SDHB), SDHB (gene 6390); assay: LTEA_HepaRG_SDHB: Life Technologies and Expression Analysis (LTEA) Assay for succinate dehydrogenase complex iron sulfur subunit B (SDHB) using HepaRG (AID 2283528); conditions: mRNA level, 48 h; actives raise or lower the signal
How it was run: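 A human HepaRG culture in serum-free induction medium received test chemicals for 48 h over an eight-point range capped at 100 uM. SDHB expression change was quantified by qRT-PCR.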

[4] = read-out: Signal transducer and activator of transcription 3 (Homo sapiens) (UniProt P40763); assay: LTEA_HepaRG_STAT3: Life Technologies and Expression Analysis (LTEA) Assay for Signal transducer and activator of transcription (STAT3) using HepaRG (AID 2283529); conditions: mRNA level, 48 h; actives raise or lower the signal
How it was run: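 Differentiated human HepaRG cells in serum-free induction medium were exposed in duplicate for 48 h to eight half-log concentrations up to 100 uM in 0.5% DMSO. STAT3 mRNA was quantified by TaqMan qRT-PCR, normalized to ACTB, GAPDH and POLR2A, and fitted bidirectionally against DMSO.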

[5] = read-out: solute carrier (SLCO1B1), SLCO1B1 (gene 10599); assay: LTEA_HepaRG_SLCO1B1: Life Technologies and Expression Analysis (LTEA) Assay for solute carrier (SLCO1B1) using HepaRG (AID 2283530); conditions: mRNA level, 48 h; actives raise or lower the signal
How it was run: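 Differentiated human HepaRG cells, plated 48 h, switched to serum-free induction medium and exposed in duplicate for 48 h to 8 half-log concentrations (top 100 uM) in 0.5% DMSO. SLCO1B1 mRNA by TaqMan qRT-PCR, normalized to ACTB/GAPDH/POLR2A.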

[6] = read-out: sulfotransferase 2A1 (SULT2A1), SULT2A1 (gene 6822); assay: LTEA_HepaRG_SULT2A1: Life Technologies and Expression Analysis (LTEA) Assay for sulfotransferase 2A1 (SULT2A1) using HepaRG (AID 2283531); conditions: mRNA level, 48 h; actives raise or lower the signal
How it was run: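 Differentiated human HepaRG cells in serum-free induction medium were exposed for 48 h to eight half-log concentrations (top 100 uM, 0.5% DMSO). SULT2A1 mRNA was measured by qRT-PCR, normalized to ACTB, GAPDH and POLR2A, and fitted bidirectionally against DMSO.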

[7] = read-out: Transforming Growth Factor (TGFA), TGFA (gene 7039); assay: LTEA_HepaRG_TGFA: Life Technologies and Expression Analysis (LTEA) Assay for Transforming Growth Factor (TGFA) using HepaRG (AID 2283532); conditions: mRNA level, 48 h; actives raise or lower the signal
How it was run: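 Differentiated human HepaRG cells, plated 48 h then switched to serum-free induction medium, were exposed in duplicate for 48 h to 8-point half-log series from 100 uM in 0.5% DMSO. TGFA mRNA measured by qRT-PCR, normalized to ACTB/GAPDH/POLR2A, bidirectional fit versus DMSO.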

[8] = read-out: Transforming Growth Factor (TGFB1), TGFB1 (gene 7040); assay: LTEA_HepaRG_TGFB1: Life Technologies and Expression Analysis (LTEA) Assay for Transforming Growth Factor (TGFB1) Transporter using HepaRG (AID 2283533); conditions: mRNA level, 48 h; actives raise or lower the signal
How it was run: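 Differentiated human HepaRG cells in serum-free induction medium were exposed in duplicate for 48 h to eight concentrations (top 100 uM, half-log steps, 0.5% DMSO). TGFB1 mRNA was quantified by qRT-PCR, normalized to ACTB, GAPDH, POLR2A, and fitted bidirectionally against DMSO.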

TIMP1, TIMP1 (gene 7076) = assay: LTEA_HepaRG_TIMP1: Life Technologies and Expression Analysis (LTEA) Assay for TIMP1 using HepaRG (AID 2283534); conditions: mRNA level, 48 h; actives raise or lower the signal;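 further: TaqMan qRT-PCR signal normalized to ACTB GAPDH and POLR2A housekeeping genes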
How it was run: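 Differentiated human HepaRG cells in serum-free induction medium were exposed 48 h to chemicals (8 half-log concentrations, top 100 uM, 0.5% DMSO). TIMP1 mRNA was quantified by TaqMan qRT-PCR, normalized to ACTB/GAPDH/POLR2A; bidirectional fit versus DMSO.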

[9] = read-out: Tumor necrosis factor receptor 1 (TNFRSF1A), TNFRSF1A (gene 7132); assay: LTEA_HepaRG_TNFRSF1A: Life Technologies and Expression Analysis (LTEA) Assay for Tumor necrosis factor receptor 1 (TNFRSF1A) using HepaRG (AID 2283535); conditions: mRNA level, 48 h; actives raise or lower the signal
How it was run: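 Differentiated human HepaRG cells were exposed in duplicate for 48 h in serum-free induction medium to eight concentrations (top 100 uM, half-log steps, 0.5% DMSO). TNFRSF1A mRNA was quantified by qRT-PCR, normalized to ACTB, GAPDH and POLR2A, then fitted bidirectionally against DMSO.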

[10] = read-out: Thyroid Hormone Responsive (THRSP), THRSP (gene 7069); assay: LTEA_HepaRG_THRSP: Life Technologies and Expression Analysis (LTEA) Assay for Thyroid Hormone Responsive (THRSP) using HepaRG (AID 2283536); conditions: mRNA level, 48 h; actives raise or lower the signal
How it was run: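 Differentiated human HepaRG cells were exposed in duplicate for 48 h in serum-free induction medium to eight concentrations (top 100 uM, half-log steps, 0.5% DMSO). Expression was quantified by TaqMan qRT-PCR, normalized to ACTB, GAPDH and POLR2A, with bidirectional fitting against DMSO.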

[11] = read-out: Cellular tumor antigen p53 (Homo sapiens) (UniProt P04637); assay: LTEA_HepaRG_TP53: Life Technologies and Expression Analysis (LTEA) Assay for Tumor Protein P53 (TP53) using HepaRG (AID 2283537); conditions: mRNA level, 48 h; actives raise or lower the signal
How it was run: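 Gain or loss of TP53 mRNA signal is scored relative to 0.5% DMSO after 48 h chemical treatment of HepaRG liver cells, tested in duplicate at eight half-log concentrations up to 100 uM.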

[12] = read-out: UDP glucuronosyltransferase (UGT1A1), UGT1A1 (gene 54658); assay: LTEA_HepaRG_UGT1A1: Life Technologies and Expression Analysis (LTEA) Assay for UDP glucuronosyltransferase (UGT1A1) using HepaRG (AID 2283538); conditions: mRNA level, 48 h; actives raise or lower the signal
How it was run: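 Readout is UGT1A1 transcript level by qRT-PCR, normalized to three housekeeping genes, after 48 h chemical treatment of HepaRG cells. Concentrations ran from 100 uM down in half-log steps with 0.5% DMSO, and gain or loss relative to DMSO was fitted.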

[13] = read-out: UDP glucuronosyltransferase (UGT1A6), UGT1A6 (gene 54578); assay: LTEA_HepaRG_UGT1A6: Life Technologies and Expression Analysis (LTEA) Assay for UDP glucuronosyltransferase (UGT1A6) using HepaRG (AID 2283539); conditions: mRNA level, 48 h; actives raise or lower the signal
How it was run: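 Human HepaRG cells were dosed for 48 h in serum-free induction medium with 0.5% DMSO vehicle, eight-point half-log series from 100 uM, in duplicate. UGT1A6 mRNA was measured by qRT-PCR, normalized to ACTB, GAPDH, POLR2A, and fitted bidirectionally against DMSO.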

[14] = read-out: X-box binding protein 1 (XBP1), XBP1 (gene 7494); assay: LTEA_HepaRG_XBP1: Life Technologies and Expression Analysis (LTEA) Assay for X-box binding protein 1 (XBP1) using HepaRG (AID 2283540); conditions: mRNA level, 48 h; actives raise or lower the signal
How it was run: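 Differentiated human HepaRG cells in serum-free induction medium were exposed in duplicate for 48 h to eight half-log concentrations up to 100 uM in 0.5% DMSO. XBP1 mRNA was quantified by qRT-PCR, normalised to ACTB, GAPDH and POLR2A, with bidirectional fitting against DMSO.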

[15] = LTEA_HepaRG_LDH_cytotoxicity: Cytotoxicity Assessment in the Life Technologies and Expression Analysis (LTEA) Assay (AID 2283563; active means hit-call score of the fitted dose curve at least 0.9, where 1 is the maximum)
How it was run: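 Differentiated human HepaRG cells, plated 48 h beforehand, were switched to serum-free induction medium and exposed for 48 h to eight half-log concentrations (top 100 uM) in 0.5% DMSO. LDH was measured in spent medium; activity was fitted relative to DMSO vehicle.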

[16] = TOX21_p53_BLA_p2_viability: Viability Assessment in the Tox21 HCT-116 p53 Agonism Beta-lactamase Assay, Phase 2 (AID 2283591; active means hit-call score of the fitted dose curve at least 0.9, where 1 is the maximum;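 further: compound exposure lasted 16 h at 37 °C; actives lower the ATP signal meaning cytotoxicity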)
How it was run: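 HCT-116 p53-bla cells (4000/well) rested 5 h at 37C, then received compounds in DMSO (217-fold dilution) for 16 h at 37C, 5% CO2. After the CCF4 read, CellTiter-Glo was added; ATP luminescence was read after 30 min at room temperature.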

[17] = molecular target: Cellular tumor antigen p53 (Homo sapiens) (UniProt P04637); assay: TOX21_p53_BLA_p2_ratio: Tox21 HCT-116 p53 Agonism Beta-lactamase Assay, Ratio, Phase 2 (AID 2283592; active means hit-call score of the fitted dose curve at least 0.9, where 1 is the maximum)
Chain of Cellular tumor antigen p53 (Homo sapiens) (P04637 whole entry, looked up): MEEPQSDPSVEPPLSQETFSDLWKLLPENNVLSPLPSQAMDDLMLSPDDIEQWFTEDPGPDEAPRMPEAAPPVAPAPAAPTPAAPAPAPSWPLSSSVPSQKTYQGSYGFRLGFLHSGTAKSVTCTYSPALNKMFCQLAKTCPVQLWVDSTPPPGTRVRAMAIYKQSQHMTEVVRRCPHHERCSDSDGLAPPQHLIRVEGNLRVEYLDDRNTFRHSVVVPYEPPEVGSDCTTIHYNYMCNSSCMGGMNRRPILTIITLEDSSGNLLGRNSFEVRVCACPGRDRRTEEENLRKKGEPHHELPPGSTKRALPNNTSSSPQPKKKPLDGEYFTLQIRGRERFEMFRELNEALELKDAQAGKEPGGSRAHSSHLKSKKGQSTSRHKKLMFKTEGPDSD
How it was run: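 HCT116 cells carrying a p53-responsive beta-lactamase reporter were plated, incubated 5 h at 37C, then dosed with compounds in DMSO (217-fold dilution) for 16 h. CCF4-AM substrate was added for 2 h at room temperature; the 460/530 nm emission ratio gave gain-of-signal activity relative to DMSO.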

[18] = TOX21_p53_BLA_p3_viability: Viability Assessment in the Tox21 HCT-116 p53 Agonism Beta-lactamase Assay, Phase 3 (AID 2283593; active means hit-call score of the fitted dose curve at least 0.9, where 1 is the maximum;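 further: cells exposed to compound for 16 h before reading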)
How it was run: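 HCT-116 cells (4000/well) rested 5 h at 37C, then got DMSO compounds by pin tool (217-fold dilution) for 16 h at 37C, 5% CO2. After the bla read, CellTiter-Glo was added and luminescence read at 30 min, room temperature.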

Measured: AC50

Chain of Signal transducer and activator of transcription 3 (Homo sapiens) (P40763 whole entry, looked up): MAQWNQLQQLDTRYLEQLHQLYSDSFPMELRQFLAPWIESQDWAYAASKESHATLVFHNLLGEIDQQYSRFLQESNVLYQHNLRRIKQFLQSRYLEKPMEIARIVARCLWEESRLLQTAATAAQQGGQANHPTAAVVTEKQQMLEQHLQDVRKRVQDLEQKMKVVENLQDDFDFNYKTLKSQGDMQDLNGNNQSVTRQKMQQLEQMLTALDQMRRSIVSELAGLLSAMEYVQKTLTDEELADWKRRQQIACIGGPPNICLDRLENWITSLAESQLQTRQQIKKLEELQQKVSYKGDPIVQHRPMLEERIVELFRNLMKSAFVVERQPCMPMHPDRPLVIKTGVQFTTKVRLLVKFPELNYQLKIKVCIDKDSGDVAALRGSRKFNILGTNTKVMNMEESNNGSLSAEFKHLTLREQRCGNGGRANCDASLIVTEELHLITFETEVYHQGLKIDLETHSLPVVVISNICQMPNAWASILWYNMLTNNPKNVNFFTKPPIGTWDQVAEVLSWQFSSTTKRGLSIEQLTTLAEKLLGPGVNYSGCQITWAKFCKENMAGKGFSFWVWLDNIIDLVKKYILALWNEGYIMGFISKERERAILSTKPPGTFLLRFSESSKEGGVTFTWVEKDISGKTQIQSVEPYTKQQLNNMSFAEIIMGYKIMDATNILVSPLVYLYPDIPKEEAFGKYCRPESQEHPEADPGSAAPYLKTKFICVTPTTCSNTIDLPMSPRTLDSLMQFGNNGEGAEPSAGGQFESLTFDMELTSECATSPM
Chain of Nuclear factor erythroid 2-related factor 2 (Homo sapiens) (Q16236 whole entry, looked up): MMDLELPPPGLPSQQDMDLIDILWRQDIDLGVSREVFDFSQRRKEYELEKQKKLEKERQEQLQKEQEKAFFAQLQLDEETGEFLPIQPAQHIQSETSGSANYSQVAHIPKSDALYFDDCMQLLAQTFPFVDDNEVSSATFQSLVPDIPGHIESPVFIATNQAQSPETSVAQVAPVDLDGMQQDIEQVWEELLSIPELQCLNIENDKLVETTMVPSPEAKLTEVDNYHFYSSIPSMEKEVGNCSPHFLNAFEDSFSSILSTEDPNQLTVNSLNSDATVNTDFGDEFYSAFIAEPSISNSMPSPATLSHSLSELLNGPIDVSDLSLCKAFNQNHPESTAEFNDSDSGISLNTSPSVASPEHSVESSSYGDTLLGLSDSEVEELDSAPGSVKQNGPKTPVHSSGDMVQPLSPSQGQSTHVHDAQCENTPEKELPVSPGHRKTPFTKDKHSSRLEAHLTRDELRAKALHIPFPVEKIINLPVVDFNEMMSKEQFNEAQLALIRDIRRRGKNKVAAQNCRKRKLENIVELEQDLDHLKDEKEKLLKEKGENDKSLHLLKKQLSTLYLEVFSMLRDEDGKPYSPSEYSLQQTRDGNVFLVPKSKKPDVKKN

CCCN(CC)CC1COC2(CCC(C(C)(C)C)CC2)O1 (centres undefined)
active: [10] 0.319 µM
inactive: all other assays above

CC1(C)C(C(=O)OC(C#N)c2cccc(Oc3ccccc3)c2)C1(C)C (centres undefined)
active: [12] 50 µM
not listed: [6]
inactive: all other assays above

N#CN=C1SCCN1Cc1ccc(Cl)nc1
not listed: [6] | [16] | [17]
inactive: all other assays above

CCCC(=NOCC)C1=C(O)CC(CC(C)SCC)CC1=O (centres undefined)
active: [12] 50.2 µM
not listed: [6] | [16] | [18]
inactive: all other assays above
